Results: PubChem BioAssay (NCI)
Compounds without any hit were thinned out: in the full panel of roughly 83,000, 20% have a hit.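 48-hour exposure, single concentration, 96-well plates; percent growth endpoint where 0 means no net growth. Active: below 10.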 A number with no mark means an inactive call. Activity calls are given as the source filed them.

What was measured:
Assay in all cases: NCI-60 one-dose screen, 48 h (100 = growth as untreated, 0 = no growth, -100 = all killed)
Details in all cases: 10 µM unless noted
NCI-H23 lung = system: NCI-H23 lung
NCI-H226 lung = system: NCI-H226 lung
NCI-H322M lung = system: NCI-H322M lung
HOP-62 NSCLC = system: HOP-62 NSCLC
NCI-H460 lung = system: NCI-H460 lung
NCI-H522 lung = system: NCI-H522 lung
A549/ATCC NSCLC = system: A549/ATCC NSCLC
786-0 renal = system: 786-0 renal
COLO 205 colon = system: COLO 205 colon
DU-145 prostate = system: DU-145 prostate
K-562 leukemia = system: K-562 leukemia
MALME-3M melanoma = system: MALME-3M melanoma
MDA-MB-231 breast = system: MDA-MB-231 breast
RXF 393 renal = system: RXF 393 renal
SF-268 CNS = system: SF-268 CNS
SF-295 CNS = system: SF-295 CNS
SF-539 CNS = system: SF-539 CNS
UACC-257 melanoma = system: UACC-257 melanoma
M14 melanoma = system: M14 melanoma
HCT-15 colon = system: HCT-15 colon

SMILES | growth (NCI-H23 lung) | growth (NCI-H226 lung) | growth (NCI-H322M lung) | growth (HOP-62 NSCLC) | growth (NCI-H460 lung) | growth (NCI-H522 lung) | growth (A549/ATCC NSCLC) | growth (786-0 renal) | growth (COLO 205 colon) | growth (DU-145 prostate) | growth (K-562 leukemia) | growth (MALME-3M melanoma) | growth (MDA-MB-231 breast) | growth (RXF 393 renal) | growth (SF-268 CNS) | growth (SF-295 CNS) | growth (SF-539 CNS) | growth (UACC-257 melanoma) | growth (M14 melanoma) | growth (HCT-15 colon)
COc1ncc(-c2ccc3nccc(C#CCN4CCN(S(C)(=O)=O)CC4)c3c2)cc1NS(=O)(=O)c1ccc(F)cc1F | 6.7% (active) | 9.35% (active) | -11.8% (active) | 9.92% (active) | 6.27% (active) | -1.57% (active) | 5.73% (active) | -8.36% (active) | -55.1% (active) | 17.9% | 8.7% (active) | -32.3% (active) | 10.5% | -23.5% (active) | 6.1% (active) | 13% | -16.1% (active) | -4.75% (active) | -2.97% (active) | 10.4%
CCOC(=O)C1=C(COCCN)NC(C)=C(C(=O)OC)C1c1ccccc1Cl (configuration not stated) | 83.7% | 91.9% | 80.3% | 89.7% | 60.3% | 73.3% | 71.8% | 70.1% | -51.9% (active) | 98.6% | 59.1% | 74% | 17.4% | 50.9% | 87% | 96.2% | 92.9% | 59% |  | 64.6%
Clc1ncn[nH]1 | 106% | 102% | 98.4% | 98.6% | 111% | 94.9% | 98.1% | 103% | 104% | 110% | 105% | 103% | 112% | 102% | 104% | 78.6% | 99.8% | 95% | 105% | 98.6%
O=C(Nc1ccc(Oc2ccc(NC(=O)Nc3ccc([N+](=O)[O-])cc3)cc2)cc1)Nc1ccc([N+](=O)[O-])cc1 | -17.8% (active) | 24.4% | 22.6% | -25% (active) | 2.83% (active) | -15.3% (active) | 7.01% (active) | -1.95% (active) | -51.1% (active) | 17.3% | -4.47% (active) | -3.45% (active) | 35.1% | 28.7% | 19.7% | 22% | 24.9% | -20.9% (active) |  | 10.3%
CC(=O)O[C@H]1C(=O)[C@@]2(C)C([C@H](OC(=O)c3ccccc3)[C@]3(O)C[C@H](OC(=O)[C@H](O)[C@@H](NC(=O)c4ccccc4)c4ccccc4)C(C)=C1C3(C)C)[C@]1(OC(C)=O)CO[C@@H]1C[C@@H]2O (some centres not stated) | 27.9% | 44.8% | 28.1% | 24.6% | 7.33% (active) | -25.2% (active) | 13.1% | 17.6% | 1.91% (active) | -36.8% (active) | 12.5% | 57.3% | 17% | -17.9% (active) | 30.2% | -8.51% (active) | 13.1% | 45% |  | 23.7%
Cc1ccc([N+](=O)[O-])cc1NC(=O)Nc1cccc(F)c1 | 42.2% | 69.6% | 98.3% | 99.4% | 47.2% | 31.4% | 57.9% | 71.6% | 138% | 84.6% | 31.4% | 99.6% | 93.4% | 126% | 100% | 50.3% | 85.1% | 82% | 67.7% | 68.4%
COc1ccc(-c2cc(Cc3cccs3)c(=O)n(Cn3ccc4ccccc43)n2)cc1 | 105% | 104% | 110% | 105% | 115% | 95.5% | 104% | 110% | 110% | 110% | 105% | 106% | 100% | 116% | 110% | 101% | 101% | 103% | 106% | 98.4%
